{
  "source": "PubChem BioAssay (NCATS)",
  "note": "Results filed as inconclusive are left out. Where a call stands in place of a potency, no number is given. Active and inactive are the calls of the source. The call rests on the fitted dose curve; in most records, active means well fitted inhibition curve with a large enough effect; inconclusive means small, poorly fitted or top-dose-only effect; inactive means flat fitted curve, though single readings scatter.",
  "data": [
    {"target": "Calcium and integrin-binding protein 1 (Homo sapiens) (UniProt Q99828)", "sequence (Q99828 whole entry, looked up)": "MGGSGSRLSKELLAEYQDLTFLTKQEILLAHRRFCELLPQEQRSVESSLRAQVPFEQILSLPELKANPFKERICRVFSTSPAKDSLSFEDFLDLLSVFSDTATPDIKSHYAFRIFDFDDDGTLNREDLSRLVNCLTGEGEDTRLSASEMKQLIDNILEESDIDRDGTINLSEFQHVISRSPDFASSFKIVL", "assay": "Primary qHTS for Identification of Calcium Integrin Binding Protein 1 (CIB1) Competitor (AID 1508620);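 further: GST tagged CIB1 binding a fluorescein labelled alphaIIb integrin peptide tracer; top concentration of the series differs between compounds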", "conditions": "CIB1-GST / FITC-alphaIIb peptide fluorescence polarization; series mostly up to 114 µM", "outline": "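CIB1-GST (1 uM final) and compound incubated 15 min at room temperature before adding FITC-alphaIIb peptide tracer (100 nM final). Competition for binding read by fluorescence polarization (ex 480, em 540) after another 15 min at room temperature.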", "values": [
      {"smiles": "CCCC1(c2ccccc2)NC(=O)N(CC(=O)N(C)Cc2c(F)cccc2Cl)C1=O", "note": "(centres undefined)", "Potency": "inactive"},
      {"smiles": "CCOC(=O)C(CCc1ccccc1)NC(C)C(=O)N1C(=O)N(C)CC1C(=O)O", "note": "(centres undefined)", "Potency": "inactive"},
      {"smiles": "C[C@@H]1O[C@@H](O[C@H]2[C@H](O)[C@@H](O)[C@H](O[C@H]3[C@H](O[C@H]4CC[C@@]5(C)C(=CC[C@@H]6C5CC[C@]5(C)[C@@H]7[C@H](C[C@@H]65)O[C@]5(CC[C@@](C)(CO[C@@H]6O[C@H](CO)[C@@H](O)[C@H](O)[C@H]6O)O5)[C@H]7C)C4)O[C@H](CO)[C@@H](O)[C@@H]3O)O[C@@H]2CO)[C@H](O)[C@H](O)[C@H]1O", "note": "(some centres undefined)", "Potency": "inactive"},
      {"smiles": "C=C[C@@](C)(O)CC/C=C(\\C)C(=O)O[C@@H]1[C@@H]2O[C@]2(C)[C@H]2[C@H](O[C@@H]3O[C@H](CO)[C@@H](O)[C@H](O)[C@H]3O)OC=C[C@@]12O", "Potency": "inactive"},
      {"smiles": "Cc1cc(OCc2nnc(SC3CCCC3)n2-c2cccnc2)ccc1-c1ccc(S(C)(=O)=O)cc1", "Potency": "inactive"},
      {"smiles": "COc1ccc2c(OC)c3ccoc3nc2c1OC", "Potency": "inactive"},
      {"smiles": "COc1cc(C(=O)OC[C@H]2O[C@@H](Oc3ccccc3/C=C/C(=O)O)[C@H](O)[C@@H](O)[C@@H]2O)cc(OC)c1OC", "Potency": "inactive"},
      {"smiles": "CCN(CC)c1ccc2c(O)c(C=Nc3ccc(CC(=O)O)c(-c4c5c(nc6ccccc46)CCC(C(=O)NN)C5)c3)c(=O)oc2c1", "note": "(centres undefined)", "Potency": "inactive"},
      {"smiles": "CC(=O)OC1CC2(C)C3=CCC4(C)C5C(O)C(O)C(C(C)C)C5(C)CCC4(C)C3CCC2C(C)(C)C1OC1OC(CO)C(O)C(O)C1O", "note": "(centres undefined)", "Potency": "inactive"}
    ]}
  ]
}
